Holding throughout (experiment): NCI-60 one-dose screen, 48 h (100 = growth as untreated, 0 = no growth, -100 = all killed)
Settings in all cases: 10 µM unless noted

In test [1] the test system is RPMI-8226 leukemia.
For test [2], the system named is OVCAR-8 ovarian.
The subject of test [3] is OVCAR-5 ovarian.
Test [4] relates to OVCAR-4 ovarian.
Test [5] has as its system SK-OV-3 ovarian.
Test [6] deals with IGROV1 ovarian.
Test [7] has as its system OVCAR-3 ovarian.
The subject of test [8] is HS 578T breast.
Test [9] concerns NCI/ADR-RES ovarian.
Test [10] has as its system T-47D breast.

This is part of a sample that, as a whole, favours compounds with a hit. Of some 83,000 tested, about 20% had one in any assay.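 Single-dose data. Exposure time 48 hours. Values below 10 considered active.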 Values without a mark were called inactive. Calls of active or inactive are those of the source.

`C[C@H](Oc1cc(-c2cnn(C3CCNCC3)c2)cnc1N)c1c(Cl)ccc(F)c1Cl`: the growth in test [1] is 23.3%; in test [2], 77.7%; in [3], 94.3%; in test [4], 66.7%; in [5] it was 87.2%; in test [6], 71.9%. Besides, the growth in test [7] was 72.3%; in [8] it was 56.5%; in test [9], 85.1%; in test [10], 55.7%.
In the case of `CCOC(=O)NC(Cc1ccccc1)c1ccccc1` (stereo not given), the growth in [1] was 98.2%; in test [2], 104%; in test [3] it was 106%; in [4] it was 106%; in test [5] it was 108%; in test [6], 103%. The growth is 119% in test [7], 102% in [8], 98.2% in [9] and 99.6% in test [10].
Consider `CCCCn1c2cc(OCc3cn(-c4ccc(Cl)cc4)nn3)ccc2c2ccnc(C)c21`, for which the growth in [1] is -34.3% (active); in [2] it was 29.7%; in [3] it was 39.5%; in test [4] it was 18.2%; in [5] it was 52.9%; in test [6], 39.3%. The growth in [7] was 30.1%; in test [8], 54.2%; in [9], 28%; in test [10] it was 22.2%.
For `CN(C)C1=NCCN1`, the growth in test [1] was 95.2%; in test [2], 104%; in test [3] it was 104%; in [4] it was 114%; in [5], 109%; in test [6] it was 104%. Besides, the growth in test [7] is 104%; in test [8], 106%; in test [9], 106%; in test [10] it was 110%.
In the case of `CC(C)C[C@H](C(=O)O)N(C)C(=O)[C@@H]1CCCN1C(=O)[C@H](C)OC(=O)[C@H](CCC(N)=O)NC(=O)[C@@H]1CCC(=O)N1`, the growth is 108% in [1]; 103% in test [2]; 100% in test [3]; 86.8% in test [4]; 92.8% in test [5]; 114% in test [6]. Further, the growth in test [7] was 103%; in test [8], 107%; in test [9], 111%; in test [10], 86.8%.
For `CC1CCN(CCCCCOc2ccc3oc4ccccc4c(=O)c3c2)CC1`, the growth is 60.1% in [1]; 81% in test [2]; 88.4% in [3]; 77.3% in test [4]; 93.9% in test [5]; 68.9% in test [6]. The growth in [7] was 87.6%; in test [8] it was 70.3%; in [9] it was 78.3%; in test [10] it was 67.6%.
For `CCCn1c2cc(OCc3cn(-c4ccc(Br)cc4)nn3)ccc2c2ccnc(C)c21`, the growth is 33% in test [1]; 50.8% in [2]; 68.3% in test [3]; -44% (active) in test [4]; 85.7% in test [5]; 49.1% in test [6]. The growth was 60.5% in test [7], 66.9% in test [8], 63.1% in [9] and 66.6% in test [10].
`CCOC(=O)c1c(C)nc2c(c1N)/C(=C/c1cccs1)C(=O)N2c1ccc(OC)cc1`: the growth is 74.5% in [1]; 20.5% in test [2]; 102% in test [3]; 13.9% in test [4]; 36.6% in [5]; 45.7% in test [6]. Further, the growth is 32.3% in test [7], 25% in test [8], 29% in [9] and 19% in test [10].
For `NC(=O)C(O)(c1ccccc1)c1ccccc1`, the growth in test [1] is 93.2%; in test [2] it was 98.2%; in test [3] it was 110%; in test [4], 101%; in test [5] it was 97.2%; in test [6], 111%. In addition, the growth is -48.6% (active) in test [7], 97.1% in [8], 102% in test [9] and 90.1% in [10].
For `COc1ccc2[nH]c(-c3ccccc3)c(C=C(C#N)C#N)c2c1`, the growth in [1] is -50.2% (active); in [2] it was 48.2%; in [3], 65.7%; in test [4], 35%; in test [5], 51.2%; in test [6], 49.5%. The growth is 7.4% (active) in test [7], 40.9% in test [8], -4.6% (active) in test [9] and 26.4% in test [10].
For the compound `O=C1NC(SCc2ccc(F)cc2)=N/C1=C/c1cccc(OCc2ccc(Cl)cc2)c1`, the growth is 53.5% in test [1]; 52.8% in test [2]; 66.1% in test [3]; -48.4% (active) in [4]; 55.4% in [5]; 26.6% in test [6]. Further, the growth is 18.1% in [7], 29.6% in [8], 65.8% in test [9] and 53.5% in test [10].
Consider `Cc1ccccc1NC(=O)c1sc2nc(C)c(C(C)O)cc2c1N` (stereo not given), for which the growth was 64.1% in test [1]; 58.1% in test [2]; 87.8% in test [3]; 92.9% in [4]; 47.5% in test [5]; 57.6% in [6]. Besides, the growth is 27.8% in test [7], 53.3% in test [8], 29.4% in test [9] and 54% in test [10].
In the case of `COc1ccc(/C(=N\O)c2cc(C)c(OC)c(C)c2)cc1O`, the growth in test [1] is 12.7%; in test [2], 15.3%; in test [3], 46.7%; in [4], 67%; in test [5] it was 51.2%; in test [6], 30.3%. Also, the growth in test [7] is 10.1%; in test [8], 33.5%; in test [9], 28.6%; in test [10], 84.9%.

Values taken from PubChem BioAssay (NCI).
